In PubChem BioAssay (NCATS):
Inconclusive results are not listed. Active and inactive are the calls of the source. Calls follow the shape of the dose curve; as a rule, active = well fitted curve in the direction sought with a large enough effect; inconclusive = small, poorly fitted or top-dose-only effect, or another doubt; inactive = no such curve, though single readings can be large; an effect the other way counts as inactive or inconclusive.

Experiments:
[1] = test system: CRL-7250; experiment: Cytotoxic Profiling of Annotated Libraries Using Quantitative High-Throughput Screening (AID 1296008); conditions: Five cell lines viability, CellTiter-Glo ATP luminescence, 48-72 h; max response: hits give low values; also: nearly all actives have a fitted effect of over 60% in size; as to max response: % is scaled to controls: 0 for no effect and ±100 for the full control effect
Outline: (§1)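 Cells exposed to compounds for 48 or 72 hr at 37 degrees Celsius. Viability read as ATP-coupled luminescence with CellTiter-Glo after 10 min at room temperature.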

[2] = test system: HEK293; experiment: as above; conditions: Five cell lines viability, CellTiter-Glo ATP luminescence, 48-72 h; max response: hits give low values
Outline: as §1

[3] = test system: HaCat; experiment: as above; conditions: Five cell lines viability, CellTiter-Glo ATP luminescence, 48-72 h; max response: hits give low values
Outline: as §1

[4] = test system: KB-3-1; experiment: as above; conditions: Five cell lines viability, CellTiter-Glo ATP luminescence, 48-72 h; max response: hits give low values
Outline: as §1

[5] = test system: NIH3T3; experiment: as above; conditions: Five cell lines viability, CellTiter-Glo ATP luminescence, 48-72 h; max response: hits give low values
Outline: as §1

[6] = test system: HACAT; experiment: qHTS assay to identify novel small-molecules to repurpose for Merkel cell carcinoma treatment (AID 1296009); conditions: MCC and control cell lines, CellTiter-Glo viability, 72 h; at 44.8 µM (top of the series) unless noted; also: nearly all actives have a fitted effect of over 60% in size
Outline: (§2)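 Cells were incubated with compound for 72 hr at 37 degree celsius before CellTiter-Glo addition. Luminescence was normalized with no-cell wells as full cytotoxicity and DMSO as baseline.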

[7] = test system: HEK293T; experiment: as above; conditions: MCC and control cell lines, CellTiter-Glo viability, 72 h; series mostly up to 44.8 µM
Outline: as §2

[8] = test system: C33A; experiment: Primary qHTS to identify gynecologic anti-cancer compounds using libraries of approved drugs and bioactive compounds (AID 1345084); conditions: Gynecologic cancer cell panel viability, ATPlite luminescence, 48 h; series mostly up to 57.5 µM; also: % is scaled to controls: 0 for no effect and ±100 for the full control effect; nearly all actives have a fitted effect of over 55% in size
Outline: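 Cytotoxicity screen measuring ATP content by luciferase luminescence. Each compound is applied at five concentrations for 48 h at 37 C with 5% CO2.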

[9] = test system: NIH3T3; experiment: qHTS assay to identify novel small-molecules to repurpose for Merkel cell carcinoma treatment (AID 1296009); conditions: MCC and control cell lines, CellTiter-Glo viability, 72 h; at 44.8 µM (top of the series) unless noted; also: nearly all actives have a fitted effect of over 60% in size
Outline: as §2

C[C@@H]1C/C=C/C=C\C=C\C=C\[C@H](O[C@@H]2O[C@H](C)[C@@H](O)[C@H](N)[C@@H]2O)C[C@@H]2O[C@](O)(C[C@@H](O)C[C@H]3O[C@@H]3/C=C/C(=O)O1)C[C@H](O)[C@H]2C(=O)O
inactive: max response [1] 2.84% | outcome [2] | outcome [3] | max response [4] 3.12% | max response [5] -11.8% | outcome [6] inactive [at 17.4 µM] | Potency [7] | Potency [8]

O=C(/C=C/c1ccc(O)cc1)OC[C@]12O[C@H]1[C@@H](O)[C@@H]1C=CO[C@@H](O[C@@H]3O[C@H](CO)[C@@H](O)[C@H](O)[C@H]3O)[C@@H]12
inactive: max response [1] -7.12% | outcome [2] | outcome [3] | max response [4] 8.48% | outcome [5] | outcome [6] inactive [at 17.4 µM] | Potency [7] | Potency [8]

C/C=C(\C)C(=O)OC[C@H]1O[C@H](O[C@H]2O[C@H](CO)[C@@H](OC(=O)/C(C)=C/C)[C@H](O)[C@H]2O[C@@H]2O[C@H](CO)[C@@H](O)[C@H](O)[C@H]2O)[C@H](O[C@@H]2O[C@H](CO)[C@@H](O)[C@H](O)[C@H]2O)[C@@H](O)[C@@H]1O
inactive: max response [1] -3.07% | outcome [2] | outcome [3] | max response [4] 8.89% | max response [5] 2.61% | outcome [6] inactive [at 9.27 µM] | outcome [7] inactive [at 9.27 µM] | activity change, negative = cytotoxicity [8] 3.37% [at 11.6 µM]

C[C@@H]1O[C@@H](OC[C@H]2O[C@@H](OCC3CCC4CC3C4(C)C)[C@H](O)[C@@H](O)[C@@H]2O)[C@H](O)[C@H](O)[C@H]1O (stereo partly specified)
inactive: max response [1] -0.807% | outcome [2] | outcome [3] | max response [4] 6.44% | max response [5] -1.43% | outcome [6] inactive [at 17.4 µM] | Potency [7] | Potency [8]

O=C1[C@H](O[C@@H]2O[C@H](CO)[C@@H](O)[C@H](O)[C@H]2O)Oc2ccccc2N1O
inactive: max response [1] 1.51% | outcome [2] | outcome [3] | max response [4] 3.12% | max response [5] 0.0797% | outcome [6] | Potency [7] | Potency [8]

CN1CCC(c2c[nH]c3ccc(NC(=O)c4ccc(F)cc4)cc23)CC1
inactive: max response [1] -9.85% | outcome [2] | outcome [3] | max response [4] 7.4% | max response [5] -0.678% | outcome [6] | Potency [7] | Potency [8]

CC(C)=CCC/C(C)=C/CC/C(C)=C/CC[C@]1(C)CCc2cc(O)cc(C)c2O1
inactive: max response [1] 3.81% | outcome [2] | outcome [3] | max response [4] 1.67% | max response [5] 1.13% | outcome [6] inactive [at 17.4 µM] | Potency [7] | Potency [8]

CC1CCC2(NC1)OC1C(=O)C3C4CCC5CC(O[C@@H]6O[C@H](CO)[C@@H](O)[C@H](O)[C@H]6O[C@@H]6O[C@@H](C)[C@H](O)[C@@H](O)[C@H]6O)CCC5(C)C4CCC3(C)C1C2C (stereo partly specified)
inactive: outcome [1] | outcome [2] | outcome [3] | max response [4] -4.49% | max response [5] -2.88% | outcome [6] inactive [at 17.4 µM] | Potency [7] | Potency [8]

CC(=O)Oc1cc2c(s1)CCN([C@H](C(=O)C1CC1)c1ccccc1F)C2
inactive: max response [1] -0.62% | outcome [2] | outcome [3] | outcome [4] | max response [5] 3.19% | outcome [6] | Potency [7] | Potency [8]

CC1=CC(=O)C[C@H]2[C@@H]1CC[C@@H](C)[C@]21CO[C@H](c2ccoc2)C1=O
inactive: max response [1] 3.91% | outcome [2] | outcome [3] | max response [4] -0.71% | max response [5] -2.85% | outcome [6] | Potency [7] | Potency [8]

C=C(C)C(C)C1OC23CC4(CO2)C(CCC2C5(C)CCC(OC6OCC(O)C(OC7OC(CO)C(O)C(OC8OCC(O)C(O)C8O)C7O)C6OC6OC(CO)C(O)C6O)C(C)(C)C5CCC24C)C3C(C)(O)C1OC(C)=O (stereo unspecified)
inactive: max response [1] -0.008% | outcome [2] | outcome [3] | max response [4] 6.52% | max response [5] -2.26% | outcome [6] inactive [at 9.27 µM] | outcome [7] inactive [at 9.27 µM] | activity change, negative = cytotoxicity [8] 2.75% [at 11.6 µM]

COc1cccc(-n2nc(C(=O)O)cc2-c2ccc(C3CCCCC3)c(Cl)c2)c1
inactive: outcome [1] | outcome [2] | outcome [3] | outcome [4] | max response [5] 2.94% | outcome [6] | Potency [7] | Potency [8]

CC(=O)NC(CCC(=O)O)C(=O)NCCc1ccc(O)cc1 (stereo unspecified)
inactive: outcome [1] | outcome [2] | outcome [3] | outcome [4] | outcome [5] | outcome [6] | Potency [7] | Potency [8]

CC(=O)O[C@@H]1[C@H](O[C@@H]2OC[C@](O)(CO)[C@H]2O)[C@@H](O[C@@H]2O[C@@H](C)[C@H](O)[C@@H](O)[C@H]2O)[C@H](OC(=O)[C@]23CCC(C)(C)C[C@H]2C2=CCC4[C@@]5(C)C[C@H](O)[C@H](O[C@@H]6O[C@H](C(=O)O)[C@@H](O)[C@H](O)[C@H]6O)[C@@](C)(C(=O)O)C5CC[C@@]4(C)[C@]2(C)CC3)O[C@@H]1C (stereo partly specified)
inactive: max response [1] -0.437% | outcome [2] | outcome [3] | outcome [4] | max response [5] 2.52% | outcome [6] inactive [at 9.27 µM] | outcome [7] inactive [at 9.27 µM] | activity change, negative = cytotoxicity [8] -3.02% [at 11.6 µM]

CC(=O)O[C@H]1C[C@@H]2[C@]3(CC[C@]4(C)[C@@H](C5(C)CCC(C(C)(C)O)O5)[C@@H](O)C[C@@]24C)C[C@@]32CC[C@H](O[C@@H]3OC[C@@H](O)[C@H](O)[C@H]3O)C(C)(C)[C@H]12 (stereo partly specified)
inactive: max response [1] 4.65% | outcome [2] | outcome [3] | outcome [4] | max response [5] 1.48% | outcome [6] inactive [at 17.4 µM] | Potency [7] | Potency [8]

O=C(c1ccc(NS(=O)(=O)c2cccc3cccnc23)cc1)N1CCN(CC2CC2)CC1
inactive: max response [1] -4.28% | outcome [2] | outcome [3] | max response [4] -0.69% | max response [5] 0.212% | outcome [6] | Potency [7] | Potency [8]

CCOc1nc2cccc(C(=O)O)c2n1Cc1ccc(-c2ccccc2-c2noc(=O)[nH]2)cc1
inactive: max response [1] 4.39% | outcome [2] | outcome [3] | outcome [4] | max response [5] -8.35% | outcome [6] | Potency [7] | Potency [8]

O=C(c1ccc(F)cc1)C1CCN(CCn2c(=O)nc3n(c2=O)CCCC3)CC1
inactive: max response [1] 3.3% | outcome [2] | outcome [3] inactive; activator | max response [4] -0.742% | max response [5] -0.166% | outcome [6] inactive; activator | Potency [7] | Potency [8]

O=C(c1ccc(C#Cc2cccc(F)c2)cn1)N1CC2CC2C1 (stereo unspecified)
inactive: outcome [1] | outcome [2] | outcome [3] | outcome [4] | max response [5] 3.17% | outcome [6] | Potency [7] | Potency [8]

C/C=C1/[C@H](O[C@@H]2O[C@H](CO)[C@@H](O)[C@H](O)[C@H]2O)OC=C(C(=O)OC)[C@H]1CC(=O)O[C@@H]1O[C@H](CO)[C@@H](O)[C@H](O)[C@H]1O
inactive: outcome [1] | outcome [2] | outcome [3] | outcome [4] | max response [5] 4.1% | outcome [6] inactive [at 17.4 µM] | Potency [7] | Potency [8]

CC1(C)C[C@H]2C3=CCC4[C@@]5(C)CC[C@H](O[C@H]6O[C@H](C(=O)O)[C@@H](O)[C@H](O)[C@H]6O[C@H]6O[C@H](CO)[C@@H](O)[C@H](O)[C@H]6O[C@@H]6O[C@H](CO)[C@@H](O)[C@H](O)[C@H]6O)[C@](C)(CO)C5CC[C@@]4(C)[C@]3(C)CC[C@@]2(C)[C@H](O[C@@H]2OC[C@H](O)[C@H](OC3O[C@H](CO)[C@@H](O)[C@H](O)[C@H]3O)[C@H]2O)[C@@H]1O (stereo partly specified)
inactive: max response [1] 3.94% | outcome [2] | outcome [3] | max response [4] 9.85% | max response [5] 4.34% | outcome [6] inactive [at 9.27 µM] | outcome [7] inactive [at 9.27 µM] | activity change, negative = cytotoxicity [8] 3.46% [at 6.55 µM]

C=C1CCC(OC(C)=O)C2(C)CC3(O)OC(=O)C(C)=C3CC12 (stereo unspecified)
inactive: max response [1] -6.35% | outcome [2] | outcome [3] | max response [4] 4.81% | max response [5] -2.74% | outcome [6] | Potency [7] | Potency [8]

O=C(/C=C/c1ccc(O)cc1)OCC1=C[C@@H](O)[C@@H]2C=CO[C@@H](O[C@@H]3O[C@H](CO)[C@@H](O)[C@H](O)[C@H]3O)[C@H]12
inactive: max response [1] -2.56% | outcome [2] | outcome [3] | outcome [4] | outcome [5] | outcome [6] inactive [at 17.4 µM] | Potency [7] | Potency [8]

COc1ccc(/C=C/C(=O)O[C@H]2[C@@H]3C=CO[C@@H](O[C@@H]4O[C@H](CO)[C@@H](O)[C@H](O)[C@H]4O)[C@@H]3[C@@]3(CO)O[C@@H]23)cc1O
inactive: outcome [1] | outcome [2] | outcome [3] | outcome [4] | max response [5] 2.14% | outcome [6] inactive [at 17.4 µM] | Potency [7] | Potency [8]

COC(=O)[C@@H]1C2CC3c4[nH]c5ccccc5c4CCN3CC2CC[C@@H]1O (stereo partly specified)
inactive: outcome [1] | outcome [2] | max response [3] -0.215% | max response [4] 6.91% | outcome [5] | Potency [7] | outcome [9] | Potency [8]

CC1=C2C=C(CO)C(CO)CCC2(C)CCC1=O (stereo unspecified)
inactive: max response [1] -3.34% | outcome [2] | outcome [3] | outcome [4] | max response [5] -1.32% | outcome [6] | Potency [7] | Potency [8]

CC(C)CC(=O)O[C@@H]1OC=C(CO[C@@H]2O[C@H](CO[C@@H]3O[C@H](CO)[C@@H](O)[C@H](O)[C@H]3O)[C@@H](O)[C@H](O)[C@H]2O)[C@H]2C[C@H](O)[C@@H](CO)[C@@H]12
inactive: max response [1] 4.5% | outcome [2] | outcome [3] | outcome [4] | max response [5] 0.598% | outcome [6] inactive [at 17.4 µM] | Potency [7] | Potency [8]
